Assay outcomes: PubChem BioAssay, Johns Hopkins Ion Channel Center
Sampled rows, rich in hits. Any-hit rate of the full collection: about 1.6%.
KCNQ2 inh = rat KCNQ2 potassium channel inhibitors, primary screen, cell-based, CHO-K1, FluxOR thallium flux, B-score | B-score at 10 µM | 20 min; active compounds read low | 310,000 compounds, 1.1% hits | Potassium voltage-gated channel subfamily KQT member 2 (Rattus norvegicus), O88943 | AID 2156, 2009;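 active means fluorescence ratio B-score at most minus 3 library SDs, with starting brightness B-score within 2 library SDs, cut at about -5.5 in these data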
KCNQ2 enhance = potentiators of rat KCNQ2 potassium channel. Potassium voltage-gated channel subfamily KQT member 2 (Rattus norvegicus), O88943. CHO-K1 KCNQ2, FluxOR thallium flux fluorescence; active compounds read high. B-score at 10 µM. 310,000 compounds, 0.54% hits. AID 2239, 2010;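 active means fluorescence ratio B-score at least 3 SD of library B-scores, with initial fluorescence B-score within 3 of them, cut at about 5.3 in these data; same plate scores as AID 2156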;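 further: B-score of peak minus minimum over baseline fluorescence ratio after K+ and Tl+ stimulus; positive B-score means potentiation of KCNQ2 with more thallium influx and brighter signal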
The depositor's hits bear a star; i = inactive; . = no result given.

SMILES | KCNQ2 inh | KCNQ2 enhance
CCOC(=O)c1c(CSC(=N)N)n(C)c2cc(Br)c(OC(C)=O)cc12 | i | .
O=C(O)c1cccc(NN=C2c3ccccc3-c3ccccc32)c1 | i | .
CN(Cc1ccccc1)c1nc2c(c(=O)n(C)c(=O)n2C)n1CCCc1ccccc1 | -7.89* | -7.89
Cc1cc(C)cc(NC(=O)CSc2nc(N)c(NC(=O)c3ccc(Br)o3)c(=O)[nH]2)c1 | i | .
Cc1nc2c(cc1NC(=O)C(C)(C)C)nc(C)n2Cc1ccccc1 | i | 7.28*
O=C(CSc1nc2ccccc2n1Cc1ccccc1)N/N=C/c1ccccc1C(=O)O | i | 0.51
C=CCOc1c(Br)cc(CNc2ccc(NC(=O)C(C)C)cc2)cc1OCC | i | 8.32*
CCCC(C1=C(O)CC(C)(C)CC1=O)C1C(=O)CC(C)(C)CC1=O (stereo not given) | i | .
CCCCn1c(N)c(N(Cc2ccccc2OC)C(=O)c2ccc([N+](=O)[O-])s2)c(=O)[nH]c1=O | i | .
O=S(=O)(c1cccc(Br)c1)N1CCN(C(=S)NCC2CCCO2)CC1 (stereo not given) | i | 0.39
CCN(C(=O)/C=C/c1ccc2c(c1)OCO2)c1ccccc1 | -5.99* | -5.99
Cc1ccc(S(=O)(=O)N2CCC(=O)N(C(COCc3ccc(C(F)(F)F)cc3)Cc3ccccc3)CC2)cc1 (stereo not given) | -6.07* | -6.07
COCCN(C(=O)COC(=O)CSc1ccc2ccccc2c1)c1c(N)n(Cc2ccccc2)c(=O)[nH]c1=O | i | .
CC1(C)Cc2c(cnn2-c2ccccc2)C(NC(=O)CCN2CCCCO2)C1 (stereo not given) | i | .
COc1ccc(N(CC(=O)NC2CCCCC2)C(=O)c2ccc(C)s2)cc1OC | i | .
Cc1ccc(C(=O)N2CCN(c3ccc(F)cc3)CC2)cc1S(=O)(=O)N1CCCCC1 | i | .
CC(C)N(Cc1nc(-c2ccc(Cl)cc2)no1)C(=O)CCC1CCCC1 | -6.15* | -6.15
O=C(CNS(=O)(=O)c1ccc(Br)cc1)NCc1ccncc1 | i | 0.2
COc1ccccc1CN(C)C(=O)c1sccc1-c1ccccc1 | -6.5* | -6.5
CC12C(=O)N(c3ccc(C(=O)N4CCOCC4)cc3)C(=O)C1C1c3ccccc3C2c2ccccc21 (stereo not given) | i | 2.16
C#CCN(C(=O)c1ccc(OC)c(OC2CCN(C(C)C)CC2)c1)C1CCCCC1 | i | 0.95
C=CCOc1ccc(C2/C(=C(/O)c3ccc4c(c3)CC(C)O4)C(=O)C(=O)N2CCCN2CCOCC2)cc1 (stereo not given) | i | 0.88
O=C(C1CCCN(CCCc2ccccc2)C1)N1CCCCC1 (stereo not given) | i | 0.75
Cn1c(SCC(=O)Nc2ccc(Cl)cc2F)nnc1-c1ccco1 | -5.79* | -5.79
O=C(c1ccco1)N1CCN(c2ncnc3c2cnn3-c2ccccc2)CC1 | i | 0.79
SMILES | KCNQ2 inh | KCNQ2 enhance
COc1ccc(C(=O)Nc2c(-c3ccccc3)nc3ccccn23)c(OC)c1 | i | .
COc1cc(NC(=O)c2cccs2)cc(OC)c1 | i | 6.61*
CC(CCc1ccccc1)NC(=O)c1ccc(F)cc1 (stereo not given) | i | 1.1
O=C(OC1CCCCC1=O)c1cc(Cl)ccc1[N+](=O)[O-] (stereo not given) | i | 1.22
Oc1ccc(Br)cc1-c1ccn[nH]1 | i | 11.8*
C[C@H](NC(=O)C1CCN(S(=O)(=O)c2ccccc2)CC1)C(=O)NCc1ccc(Cl)c(Cl)c1 | i | .
Cc1ccccc1CNC(=O)C1CCC(=O)N(Cc2cccc(F)c2)C1 (stereo not given) | -6.32* | -6.32
Cc1ccc(C(c2nnnn2C2CCCCC2)N2CCc3ccccc32)cc1 (stereo not given) | -5.56* | -5.56
O=C(NCCc1ccccc1)c1ccc(-c2ccc(F)cc2)o1 | -5.84* | -5.84
COc1ccc(N(CCC(=O)O)S(=O)(=O)c2ccc(C)cc2C)cc1 | i | 0.21
CCN(CC)S(=O)(=O)c1cc(-c2nnc(-c3ccc(Br)cc3)o2)ccc1Br | -6.98* | -6.98
CC(C)CCC(C(=O)O)C(C)CC(=O)Nc1ccn(-c2ccccc2)n1 (stereo not given) | i | 0.92
Cc1sc2nc(SCc3ccccc3)n(Cc3ccco3)c(=O)c2c1C | i | .
CCc1noc(C)c1C(=O)Nc1nnc(CC(C)C)s1 | i | 0.6
CCOC(=O)CSc1nc2ccccc2c(=O)n1CC1CCCC1 | -6.12* | -6.12
Nn1c(SC/C=C/c2ccccc2)nnc1-c1ccco1 | i | 0.02
O=C(Nc1ccncc1)C1CCC(CNS(=O)(=O)c2cccc3nsnc23)CC1 (stereo not given) | i | .
COc1ccc(C=O)cc1COc1ccc([N+](=O)[O-])c(C)c1 | -6.82* | -6.82
O=C(CN1CCc2ccccc2C1)Nc1ccc(F)cc1F | i | .
CCCC(=O)OC(C(=O)Nc1cc(C(F)(F)F)ccc1Cl)c1ccccc1 (stereo not given) | -5.59* | -5.59
O=C(Cc1ccccc1)Oc1coc(CSc2ncccn2)cc1=O | i | .
CC1(C)CC(NC(=O)COc2ccc3c4c(c(=O)oc3c2)CCCC4)CC(C)(C)N1 | i | 0.4
O=c1ccc(N=Nc2ccccc2)ccc1O | i | 19.2*
C#CCn1c(CCNC(=O)c2ccco2)nc2ccccc21 | i | 1.38
C1CCN(Cc2nnnn2CC2CCCO2)CC1 (stereo not given) | i | .
SMILES | KCNQ2 inh | KCNQ2 enhance
CC(c1ccccc1F)n1cc(C(=O)NCCCc2nc3ccccc3[nH]2)nn1 (stereo not given) | i | .
CCOC(=O)c1ccc(NC(=S)NC(=O)COc2ccccc2)cc1 | i | 0.81
CC(C)(C)C(=O)CSc1ncccn1 | i | .
Cc1ccc2nc(-c3ccccc3)cc(C(=O)NCC(c3ccco3)N(C)C)c2c1 (stereo not given) | -5.8* | -5.8
O=C(NCCO)C(=O)c1c(-c2ccc(Cl)cc2)cc2ccccn12 | i | .
Cc1cc(C(=O)N(C)CC(=O)Nc2ccc(F)c(F)c2F)no1 | i | 1.27
COc1ccc(-c2noc(N3CCCC(C(=O)Nc4cc(F)ccc4F)C3)n2)cc1 (stereo not given) | i | 0.44
COc1ccccc1NC(=O)C(C)NC(c1ccccc1)c1ccccc1 (stereo not given) | i | 1.37
CCn1c(SCc2ccccc2)nc2ccccc2c1=O | i | 8.22*
COc1ccc(CN(CCC(c2ccc(F)cc2)C2CCOC(C)(C)C2)C(=O)c2ccco2)cc1 (stereo not given) | -5.78* | -5.78
COc1ccccc1CCNS(=O)(=O)CCNC(=O)c1ccccc1 | i | 0.17
CSc1c(C#N)sc(=S)n1-c1ccc(C)cc1 | i | .
CC(C)CC(=O)N1CCN(C(=O)c2ccc(F)cc2)CC1 | i | 0.06
O=C(CSCc1ccc(Cl)cc1)NN=C1CCCC1 | i | 6.83*
CCNC(=S)N1CCN(Cc2ccc3c(c2)OCO3)CC1 | i | 2.32
CCCCSCCCNC(=O)Nc1ccc(CC)cc1 | i | 5.63*
